Sampled rows, rich in hits. Any-hit rate of the full collection: about 2.9%.
EPAC2 ant val: human EPAC2 antagonism, validation; Q8WZA2; EPAC2 Rap1B BODIPY-GDP exchange, fluorescence; Potency, µM (highest dose often 112 µM), most hits filed as inhibitors; hit rate 1.7% among 16,000; AID 1645886; note: nearly all actives have a fitted effect of over 40% in size
Target sequence (Q8WZA2 whole entry, looked up): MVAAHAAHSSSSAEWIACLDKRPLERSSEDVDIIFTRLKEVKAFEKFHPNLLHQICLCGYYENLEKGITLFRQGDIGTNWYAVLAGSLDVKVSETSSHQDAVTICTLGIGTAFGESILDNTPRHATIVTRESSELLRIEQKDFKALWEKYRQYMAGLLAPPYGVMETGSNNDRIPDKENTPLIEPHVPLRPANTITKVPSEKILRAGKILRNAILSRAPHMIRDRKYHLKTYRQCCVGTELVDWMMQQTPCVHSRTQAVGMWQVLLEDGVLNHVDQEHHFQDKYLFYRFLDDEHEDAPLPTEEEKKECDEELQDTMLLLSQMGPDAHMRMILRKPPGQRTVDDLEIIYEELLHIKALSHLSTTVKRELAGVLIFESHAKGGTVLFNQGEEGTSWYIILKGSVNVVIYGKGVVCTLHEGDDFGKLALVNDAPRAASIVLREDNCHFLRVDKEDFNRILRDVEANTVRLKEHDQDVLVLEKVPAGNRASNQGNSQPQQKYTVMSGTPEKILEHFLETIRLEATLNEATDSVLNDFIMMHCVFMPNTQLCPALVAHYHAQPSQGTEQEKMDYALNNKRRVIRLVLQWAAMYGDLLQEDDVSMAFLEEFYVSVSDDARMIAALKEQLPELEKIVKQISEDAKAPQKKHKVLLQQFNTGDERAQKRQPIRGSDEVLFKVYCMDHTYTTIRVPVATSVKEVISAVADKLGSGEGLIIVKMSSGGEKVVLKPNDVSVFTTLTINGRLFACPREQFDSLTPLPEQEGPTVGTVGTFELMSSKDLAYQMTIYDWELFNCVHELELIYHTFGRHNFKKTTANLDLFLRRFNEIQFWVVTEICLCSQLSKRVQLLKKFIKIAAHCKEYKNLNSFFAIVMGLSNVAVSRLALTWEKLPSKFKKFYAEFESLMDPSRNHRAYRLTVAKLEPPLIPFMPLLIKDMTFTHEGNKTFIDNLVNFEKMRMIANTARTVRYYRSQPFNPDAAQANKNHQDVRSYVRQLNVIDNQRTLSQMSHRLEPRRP
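Fluorescent exchange read-out: 100 nM EPAC2 with 250 nM RAP1B–BODIPY-GDP and 50 uM GDP; BODIPY-GDP release lowers fluorescence. Read at 480/540 nm every 5 min for 30 min at room temperature; normalized to 6.5 mM cAMP.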
EPAC1 agonist: human EPAC1 agonism, validation. EPAC1 Rap1b BODIPY-GDP exchange, fluorescence. Potency, µM, actives largely listed as activators. hit rate 1% among 16,000. AID 1645883; note: nearly all actives have a fitted effect of over 70% in size
Large screens that a line does not name were inactive; ! = repeats disagree. Calls come from the whole dose curve; as a rule, active = well fitted curve in the direction sought with a large enough effect; inconclusive = small, poorly fitted or top-dose-only effect, or another doubt; inactive = no such curve, though single readings can be large; an effect the other way counts as inactive or inconclusive.

CN(C)c1ccc(/C=C/c2ccnc3c(Cl)cccc23)cc1	EPAC1 agonist 112µM
CC(C)(C)C(=O)C(Oc1ccc(Cl)cc1)n1ccnc1 (stereo not drawn)	EPAC2 ant val inconclusive
CCOC(=O)C[C@H]1c2ccccc2S(=O)(=O)N1Cc1cc(OC)c(OC)c(OC)c1	none
COc1ccccc1-c1cc(N(C)Cc2ccco2)ncn1	EPAC2 ant val inconclusive
CN(C)c1ccc(-c2ccc3ncnc(N(C)C)c3c2)cc1	none
CC1(C)CCC2=C(O1)c1ccccc1C(=O)C2=O	EPAC2 ant val 28µM!
COc1ccc2[nH]cc(CCNc3nc(-c4cccc(C#N)c4)nc4ccccc34)c2c1	EPAC1 agonist 112µM
CN1CCN(c2ncc3nc(CCc4ccccc4)c(=O)n(Cc4cccs4)c3n2)CC1	EPAC1 agonist 100µM
CC(C)N1CCN(c2ccc(OC[C@H]3CO[C@](Cn4cncn4)(c4ccc(Cl)cc4Cl)O3)cc2)CC1	none
C=C1C[C@]23C[C@@]1(O)CC[C@H]2[C@@]12C=C[C@H](O)[C@@](C)(C(=O)O1)[C@H]2[C@@H]3C(=O)O	EPAC1 agonist 45µM
CC(=O)N1CCC2(CC1)CCN(C(c1ccccc1)c1ccccc1)CC2	none
CN(CCO)C(=O)c1cn(C2CCCN(Cc3ccc4ccccc4c3)C2)nn1 (stereo not drawn)	none
COc1cccc(Nc2ncc3nc(-c4ccc(Cl)cc4)c(=O)n(C[C@H]4CCCO4)c3n2)c1	none
FC(F)(F)c1ccccc1-c1cncnc1NCCN1CCOCC1	none
COC(=O)C1=CO[C@@H](O[C@H]2OC(CO)C(O)C(O)C2O)C2C1CC(O)C2C (stereo partly drawn)	none
COc1ccc(C(=O)N2CCC3(CCCN(c4ccccc4)C3)CC2)cc1	none
CN(C)c1ccc(/C=C/c2ccnc3c(-c4ccccc4)cccc23)cc1	EPAC1 agonist inconclusive
COCCn1c(=O)c(-c2cn(C)c3ccccc23)nc2cnc(N3CCOCC3)nc21	none
CSc1nc(C(=O)NCc2nc(-c3cccc(NC(=O)c4ccc(C)s4)c3)oc2C)cs1	none
COc1ccc2ccccc2c1CN1CCOc2ccc(CN3CCN(CCO)CC3)cc2C1	none
Cc1cc(NC(=O)Nc2ccc3c(ccn3C)c2)sn1	EPAC2 ant val inconclusive
CN(Cc1ccon1)C(=O)c1cnn(-c2nccc(-c3ccc4c(c3)OCO4)n2)c1C1CC1	none
COC(=O)[C@H]1[C@@H]2C[C@@H]3c4[nH]c5ccccc5c4CCN3C[C@H]2CC[C@H]1O	none
CN(C)c1ncnc2ccc(-c3ccoc3)cc12	none
O=C(NCc1nnc2n1CCN(C(=O)c1cccc(Cl)c1)CC2)C1CC1	none
CN(Cc1ccco1)c1ncnc2ccc(-c3ccccc3Cl)cc12	EPAC2 ant val 40µM, EPAC1 agonist inconclusive
COc1ccc2c(=O)c(OC)c(-c3ccccc3)oc2c1	EPAC2 ant val 11µM
CN(Cc1ccco1)c1ncncc1-c1ccccc1Cl	EPAC1 agonist inconclusive
O=C1C=C(O)c2ccccc2C1=O	none
C=CC[C@@H]1/C=C(\C)C[C@H](C)C[C@H](OC)[C@H]2O[C@@](O)(C(=O)C(=O)N3CCCC[C@H]3C(=O)O[C@H](/C(C)=C/[C@@H]3CC[C@@H](O)[C@H](OC)C3)[C@H](C)[C@@H](O)CC1=O)[C@H](C)C[C@@H]2OC	EPAC2 ant val 79µM
Cc1[nH]cnc1CN1CCc2c(c3ccccc3n2C)C1=O	none
C[C@@]1(C(=O)O)NCCc2cc(O)c(O)cc21	EPAC2 ant val inconclusive
CN(Cc1ccco1)c1nc(-c2ccoc2)nc2ccccc12	EPAC2 ant val 25µM, EPAC1 agonist inconclusive
O=c1c(-c2cccs2)nc2cnc(N3CCOCC3)nc2n1CCc1ccccc1	EPAC1 agonist 100µM
N#Cc1cccc(-c2cncnc2NCCc2cnc[nH]2)c1	none
COC(=O)N1CCC2(CCCN(c3cccc(-c4ccccc4)c3)C2)CC1	EPAC1 agonist 112µM
O=C(Nc1cc(C(=O)Nc2ccc(S(=O)(=O)O)cc2S(=O)(=O)O)cc(C(=O)Nc2ccc(S(=O)(=O)O)cc2S(=O)(=O)O)c1)Nc1cc(C(=O)Nc2ccc(S(=O)(=O)O)cc2S(=O)(=O)O)cc(C(=O)Nc2ccc(S(=O)(=O)O)cc2S(=O)(=O)O)c1	EPAC1 agonist inconclusive
COc1ccc2[nH]cc(CCNc3nc(-c4ccccc4OC)nc4ccccc34)c2c1	EPAC1 agonist inconclusive
COc1ccccc1-c1ccc2ncnc(N(C)Cc3ccco3)c2c1	EPAC2 ant val 50µM, EPAC1 agonist inconclusive
Cc1ccc2ncc(C)c(/C=C/c3ccc(N(C)C)cc3)c2c1	none
CC[N+](CC)(CC)c1ccc(/C=C/c2ccnc3ccccc23)cc1	EPAC2 ant val inconclusive
O=C1OC2(c3ccccc31)c1cc(I)c(O)c(I)c1Oc1c2cc(I)c(O)c1I	EPAC1 agonist 32µM
CC1(C)[C@@H](O)CC[C@]2(C)C3C(=O)C=C4C5C[C@@](C)(C(=O)O)CC[C@]5(C)CC[C@@]4(C)[C@]3(C)CC[C@@H]12 (stereo partly drawn)	EPAC2 ant val 4µM
COc1cc(OC)c(OC)cc1CN1CCCC(c2[nH]ncc2-c2cccc(C(F)(F)F)c2)C1 (stereo not drawn)	none
O=C(O)c1ccccc1Nc1cccc(C(F)(F)F)c1	EPAC2 ant val 35µM!
CCOC(=O)C[C@H]1c2ccccc2S(=O)(=O)N1Cc1cccc(C(F)(F)F)c1	EPAC2 ant val 56µM
CC1(O)CCC(C(C)(C)O)CC1 (stereo not drawn)	none
CC(C)CC(=O)N1C/C=C\C[C@@H](c2ccc(Cl)cc2)N(Cc2ccc(Cl)cc2)C(=O)[C@@H]1Cc1ccccc1	none
O=C(O)c1cc(=O)c2c(Cl)cc(Cl)cc2[nH]1	none
COc1ccc(-c2nc3cc(C)ccc3cc2CN(C(=O)c2cccs2)C2CC2)cc1OC	EPAC2 ant val inconclusive
CCCCCCCCCC[n+]1ccc(/C=C/c2c[nH]c3ccccc23)cc1	EPAC1 agonist 100µM
O=Cc1c2[nH]c3ccccc3c2cc2[nH]c3ccccc3c12	EPAC2 ant val inconclusive
O=C(c1ccncc1)N1CCC2(CC1)CN(c1cccc(-c3ccccc3)c1)C2	EPAC1 agonist inconclusive
COc1cccc(C(=O)NCC2Cc3cccc(-c4ncccn4)c3O2)c1OC (stereo not drawn)	none
CC(=O)OCC(OC(C)=O)C(OC(C)=O)C(OC(C)=O)C(OC(C)=O)C(COC(C)=O)OC(C)=O (stereo not drawn)	none
Cn1cccc1C(=O)N1CCC2(CCCN(c3cccc(-c4ccccc4)c3)C2)CC1	EPAC1 agonist 112µM
Nc1c2ccccc2nc2ccccc12 (tested in a mixture with another compound)	EPAC2 ant val 79µM

Compound activity (PubChem)
